# Key:
# Assay in all cases: PBM binding z-score (relative to random genomic background probes); higher = stronger binding; sequences stand for … in GC…GCGATTGACAGCGTAGAATGAAGG
# [1] = system: FXR:RXRa (NR concentration 270 nM, RXRa partner concentration 90 nM)
# Outline: (§1)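 Each nuclear receptor dimer, without ligand, was incubated for 1 h on custom Agilent 4×180K protein-binding microarrays. Binding was detected with antibodies against each partner (one per run), and scanned fluorescence was regression-normalized. The binding z-scores are referenced to random human genomic background probes.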
# [2] = system: LXRa:RXRa (NR concentration 270 nM, RXRa partner concentration 90 nM)
# Outline: as §1
# [3] = system: LXRa homodimer (NR concentration 270 nM)
# Outline: as §1
# [4] = system: LXRb:RXRa (NR concentration 270 nM, RXRa partner concentration 90 nM)
# Outline: as §1
# [5] = system: LXRb homodimer (NR concentration 270 nM)
# Outline: as §1
# [6] = system: PPARa:RXRa (NR concentration 270 nM, RXRa partner concentration 90 nM)
# Outline: as §1
# [7] = system: PPARg:RXRa 270nM:90nM, anti-RXR (NR concentration 270 nM, RXRa partner concentration 90 nM)
# Outline: as §1
# [8] = system: PPARg:RXRa 30nM:10nM, anti-RXR (NR concentration 30 nM, RXRa partner concentration 10 nM)
# Outline: as §1
# [9] = system: PPARg:RXRa 90nM:30nM, anti-RXR (NR concentration 90 nM, RXRa partner concentration 30 nM)
# Outline: as §1
# [10] = system: PPARg:RXRa DBDmut IVT, anti-RXR (DBD mutation: RXRa K156A/R161A, NR concentration 270 nM, RXRa partner concentration 90 nM)
# Outline: as §1
# [11] = system: PPARg:RXRa IVT, anti-PPARg (NR concentration 270 nM, RXRa partner concentration 90 nM)
# Outline: as §1
# [12] = system: PPARg DBDmut:RXRa IVT, anti-PPARg (DBD mutation: PPARg1 K132A/R137A, NR concentration 270 nM, RXRa partner concentration 90 nM)
# Outline: as §1
# [13] = system: PPARg DBDmut IVT, anti-PPARg (DBD mutation: PPARg1 K132A/R137A, NR concentration 270 nM)
# Outline: as §1
# [14] = system: PPARg homodimer (NR concentration 180 nM)
# Outline: as §1
# [15] = system: PXR:RXRa (NR concentration 270 nM, RXRa partner concentration 90 nM)
# Outline: as §1
# [16] = system: PXR homodimer (NR concentration 270 nM)
# Outline: as §1
# [17] = system: RARa:RXR (NR concentration 270 nM, RXRa partner concentration 90 nM)
# Outline: as §1
# [18] = system: RARa homodimer (NR concentration 270 nM)
# Outline: as §1
# [19] = system: RARb:RXRa (NR concentration 270 nM, RXRa partner concentration 90 nM)
# Outline: as §1
Sequence,PBM binding z-score [1],PBM binding z-score [2],PBM binding z-score [3],PBM binding z-score [4],PBM binding z-score [5],PBM binding z-score [6],PBM binding z-score [7],PBM binding z-score [8],PBM binding z-score [9],PBM binding z-score [10],PBM binding z-score [11],PBM binding z-score [12],PBM binding z-score [13],PBM binding z-score [14],PBM binding z-score [15],PBM binding z-score [16],PBM binding z-score [17],PBM binding z-score [18],PBM binding z-score [19]
CCTAGTTGGTCAGGAGGTCCCACACCGGATATGA,0.0406,-0.213,0.429,-0.248,0.251,-0.0736,0.194,-0.0977,-0.144,0.207,0.483,-0.124,-0.0969,1.06,-0.0476,0.63,-0.0305,0.95,0.64
TATACTGGGTCAAAGGCCAGAGTACGAATGTCGA,4.05,3.73,1.34,2.81,1.32,5.52,8.98,8.63,10.2,6.17,7.37,3.19,3.85,5.01,2.33,0.331,3.3,0.721,3.59
AAAATGAGGTTAAGATCAGGGAAACAGAATACAT,2.83,2.62,0.171,2.1,0.347,4.04,2.67,1.16,2.41,3.27,3.78,1.96,0.972,1.85,1.26,0.646,2.48,0.889,2.04
ATATGTAGGTTAGCTGGGGTCATTCCGACTAGGC,4.03,5.97,3.23,4.79,1.3,5.14,5.12,2.35,4.36,6.8,5.93,1.65,0.994,3.16,6.18,3.73,5.3,0.761,2.99
CGAACTAGGTCAGAGCAGGACAGTGAAGGATGAT,1.33,0.722,-0.112,0.261,-0.67,3.19,5.01,2.43,4.19,7.51,7.58,2.72,2.03,0.79,1.15,-0.0767,1.54,-0.158,2.94
CGGACTGGGGCAAAGGTTACCATACTCAGTACGA,1.68,1.67,-0.108,2.34,-0.125,6.02,9.26,9.67,11.7,6.11,6.8,0.377,0.924,1.68,2.76,-0.252,3.88,0.372,2.42
TTACCAAAGTGAAAGGTCGTTGATGCACGCCTTG,1.49,1.82,0.432,1.57,-0.402,3.17,5.13,2.97,5.02,-0.147,1.43,0.177,0.436,1.39,2.3,0.329,2.39,-0.107,1.86
CAAACTAGGTCACGAAAGGTCAAAGTTGAATGAC,7.31,8.11,8.31,7.43,2.68,6.6,8.55,7.45,8.74,8.71,9.01,2.54,2,4.96,6.9,3.33,7.79,4.38,5.45
CAAACTAGGTCAAGGTCAAATTCGGTTTGTGCCA,6.94,5.69,5.04,5.06,2.23,6.07,7.8,6.71,8.35,8.72,8.78,2.45,3.07,4.71,5.45,2.83,5.82,2.26,5.09
TCATATAGGTTAAGGTGAAAGTCGAACGATATGA,2.27,1.59,0.00535,1.55,0.204,3.44,4.61,4.32,4.87,4.9,4.89,1.69,1.29,1.49,1.04,-0.203,2.19,0.984,2.49
CTAACTAGGTCACCGGAAGGTCAAAGTCCGCATG,6.39,6.17,5.51,5.57,1.15,6.52,8.19,6.41,7.67,8.81,9.32,3.69,4.14,5.86,6.02,2.05,7.24,1.84,5.55
CGCACTAGGTCATTGACAGGACAGTGAATAGTAA,4.64,3.31,0.73,2.31,0.424,4.38,5.96,3.36,5.26,8.05,8.26,3.67,3.71,2.42,1.82,0.54,2.55,0.834,3.81
GATACAGGGTCATCTAGAGGCCAGAGTATGGAAA,6.84,5.02,0.214,4.22,0.201,5.87,5.65,2.33,4.1,1.93,3.6,0.707,0.0112,3.91,4.97,0.378,6.28,0.58,4.48
GCATACGGGTCAAAGGTTATAGCATGAATAGAAT,7.92,5.85,0.463,5.74,0.733,7.06,9.95,10.1,11.7,4.64,6.5,1.34,2.31,3.95,6.29,0.519,8.51,0.512,4.49
CAAACTAGGTCAAAGGTCAGAGTCGAGCCAACCA,7.83,6.32,3.45,6.4,1.62,7.34,11.1,13.1,13.7,8.97,9.43,6.85,6.78,5.97,6.67,1.28,8.46,3.04,5.44
AGTCAAAGTTCAGGACGAGGTAAAGTAAAGCACG,4.27,3.89,1.34,1.9,0.465,3.54,4.89,1.9,4.21,0.127,1.81,0.318,0.49,2.36,2.86,1.28,2.84,1.52,4.33
TTACCAAGGTGAAGGTCGTGGATCCCTCTGTAGA,1.6,1.33,0.0601,1.45,-0.935,3.03,4.71,2.78,4.4,2.23,3.55,-0.363,0.188,0.731,1.53,-0.1,2.38,-0.307,2.4
CCCACTGGGGCAAAGGTTACCATACTCAGTACGA,1.6,1.6,-0.143,2,-0.809,5.98,9.71,9.33,11.5,5.25,7.1,0.141,-0.557,1.73,2.41,-0.111,3.81,0.0182,2.37
CGTCCAACGTCAAGGTCAGTGAAAGAGACTCGAA,1.22,1.12,-0.198,1.28,-0.439,2.04,0.216,-0.429,-0.211,-0.074,-0.0705,-0.79,-0.354,1.13,1.59,0.288,1.99,0.37,3.35
ATCTCTAGGTGAAAGTTCAGTGAATCCCGAGGAT,1.41,1.98,1.24,1.43,0.429,5.61,9.55,9.07,11.4,5.35,6.32,1.5,0.994,1.52,2.87,1.57,2.87,0.586,3
ATCGAAAGGTCGAAGGTGAGTACACCCACCCGAA,4.49,3.49,0.413,2.92,0.705,4.68,4.86,2.04,3.87,0.019,2.74,1.5,0.329,1.98,3.49,0.469,4.08,1.18,3.9
TCATATAGGTAATCAGGTGAAAGTCCGTAAGTTA,1.07,0.945,0.314,0.96,0.374,2.68,4.24,4.28,4.2,5.4,5.17,1.73,1.86,1.32,0.832,0.68,1.14,1.28,0.56
GATACAGGGTCAAGGCCAGAATACGCGTATTGAT,6.98,4.25,0.231,4.25,0.223,5.84,5.74,2.61,4.58,2.36,4.04,0.884,0.396,2.82,3.9,0.4,4.79,0.95,4.6
TCTTGTTGATCAAAGGTTAAGAAAGCCGAAGCCT,1.37,2.26,0.368,2.11,0.469,3.71,6.29,5.57,6.85,1.8,2.11,1.32,0.442,1.36,1.74,0.07,2.31,0.624,2.04
TGAATGAGGTGAAAGATCAGGGAACGTGGCGTCG,1.19,1.1,-0.421,0.428,0.209,4.52,6.92,6.44,7.54,3.85,5,2.22,0.574,0.746,0.587,-0.0848,1.8,-0.562,1.48
CCTTACGGGTCGCTGACAGGTTATAGCATTTGGA,0.72,1.23,-0.237,0.781,-0.428,1.71,0.371,-0.323,-0.0613,0.346,0.0988,-0.356,-0.76,0.641,1,-0.0348,1.68,-0.0216,1.18
CTAACTAGGTCACGAAAGGTCAAAGTCGAATGAC,7.37,8.22,7.7,7.44,2.3,6.57,8.24,7.33,8.68,8.88,9.03,2.32,2.06,5.96,6.97,3.14,7.47,2.75,5.6
AGTAAAAGTTCACTAGGTAACGTAAGATTCAGCT,4.14,4.44,3.1,2.6,1.17,4.32,5,2.09,4.23,2.43,4.33,0.938,1.34,2.48,3.04,2.08,2.39,1.61,4.39
GCTATTAGGTGAAAGGGCAACCGAATGATTCTCG,0.916,1.33,-0.0501,1.25,-0.402,5.57,8.6,8.54,9.84,6.66,6.05,0.769,0.0827,1.6,1.48,0.0465,2.47,0.772,2.48
CAAACTAGGTCAAGAGGTCAAAGGCCGCTTCCCG,7.41,6.17,5.69,5.21,1.49,6.45,8.47,7.55,9.13,8.35,8.52,6.15,3,8.5,6.37,2.72,8.18,4.57,5.58

# — the supplement of paper PMC6555819
